DT40 TDP1 CPT – growth inhibition of DT40 Tdp1-/-;hTDP1 cells with camptothecin (screen for TDP1 inhibitors). AID 686979. 420,000 tested, 12% active. Potency, µM (series often up to 46.2 µM), without a hit: at the top dose activity change, negative = growth inhibition, most hits filed as inhibitors. chicken DT40 Tdp1-/-;hTDP1 cells + 20 nM CPT, ATP luminescence, 48 h; note: potency is the fitted concentration of half-maximal effect; nearly all actives have a fitted effect of over 55% in size
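Chicken DT40 Tdp1-/- cells stably complemented with human TDP1 were seeded at 400 cells/well in medium containing 20 nM camptothecin, exposed to pin-transferred compounds, and grown at 37 °C for at least 48 hr. Viability was read as ATP luminescence.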
RORgamma inh – inhibitors of mouse ROR gamma transcriptional activity. Drosophila S2 Gal4-RORgamma UAS-luciferase reporter, 20 h. Potency, µM (top dose mostly 53.6 µM), inactives show at the top dose activity change, negative = inhibition, hits mostly inhibitors. 310,000 tested, 5.4% active; note: potency is the fitted concentration of half-maximal effect; nearly all actives have a fitted effect of over 60% in size
Target sequence (P51450 whole entry, looked up, the tested form may be a part): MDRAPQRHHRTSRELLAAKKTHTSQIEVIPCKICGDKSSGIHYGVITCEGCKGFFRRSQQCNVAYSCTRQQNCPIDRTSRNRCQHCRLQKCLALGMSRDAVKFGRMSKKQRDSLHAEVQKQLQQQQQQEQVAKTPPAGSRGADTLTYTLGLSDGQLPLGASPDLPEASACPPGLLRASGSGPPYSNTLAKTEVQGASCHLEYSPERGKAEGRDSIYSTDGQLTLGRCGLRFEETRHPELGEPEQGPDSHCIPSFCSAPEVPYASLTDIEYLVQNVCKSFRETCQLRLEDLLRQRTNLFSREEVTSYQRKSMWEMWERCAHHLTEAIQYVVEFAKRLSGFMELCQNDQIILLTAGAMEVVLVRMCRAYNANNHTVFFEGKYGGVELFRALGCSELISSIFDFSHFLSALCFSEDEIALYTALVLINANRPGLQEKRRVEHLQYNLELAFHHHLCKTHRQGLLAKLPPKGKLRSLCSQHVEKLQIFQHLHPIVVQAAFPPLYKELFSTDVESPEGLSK
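Read-out: Photinus luciferase luminescence; inhibitors lower reporter signal. Insect Schneider cells with Gal4-ROR gamma fusion under metallothionein promoter, UAS reporter; 700 uM final copper sulfate induction, 20 hr, ambient temperature.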
Gal4-VP16 FLuc – inhibits Gal4-VP16 luciferase reporter, ROR gamma counter-screen; AID 2546; Drosophila S2 Gal4-VP16 UAS-luciferase, luminescence, 20 h; 310,000 tested, 3.5% active; Potency, µM (top dose mostly 53.6 µM), inactives show top-dose activity, negative = inhibition, most hits filed as inhibitors;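 note: Gal4-VP16 expression switched on by copper sulfate through the metallothionein promoter; potency is the fitted concentration of half-maximal effect; nearly all actives have a fitted effect of over 50% in size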
ELG1 DNA repair – blocks ELG1-dependent DNA repair in HEK293T cells | 330,000 tested, 2.3% active | HEK293T ELG1-luciferase reporter, luminescence, 16 h; DNA damage induced by 5-fluorouridine | AID 504467 | Potency, µM (doses to about 46.1 µM), for inactives: at the top dose activity change, negative = inhibition, most hits filed as inhibitors; note: potency is the fitted concentration of half-maximal effect; nearly all actives have a fitted effect of over 55% in size
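5-Fluorouridine DNA damage + compound/DMSO, 2,000 cells/well, 16 h, 37 °C/5% CO2. ONE-Glo, 30 min RT, luminescence. Readout = decrease in reporter signal.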
IL-1B inflam inh – inflammasome signaling inhibition, IL-1 beta readout; THP-1 LPS/ATP IL-1B secretion, AlphaLISA, 16 h; stronger effect = lower value; activity change, % at 57.5 µM; 360,000 tested, 4.7% active; AID 743279; in the data active = activity change below about -50%; inconclusive = mostly about -30% to -49%
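THP-1 cells pretreated 1 hr with compounds (up to 57.5 uM final), then stimulated with LPS (250 ng/mL final) plus ATP (1.25 mM final); secreted IL-1B measured by AlphaLISA after 16 hr, decreased signal indicating inhibition.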
TDP1 cell noCPT – qHTS for Inhibitors of human tyrosyl-DNA phosphodiesterase 1 (TDP1): qHTS in cells in absence of CPT; DT40 Tdp1-/- hTDP1 cells, no CPT, ATP luminescence, 48 h; Potency, µM (doses to about 46.2 µM), for the others: at the top dose activity change, negative = growth inhibition, actives largely listed as inhibitors; 420,000 tested, 15% active; AID 686978, 2013; note: potency is the fitted concentration of half-maximal effect; nearly all actives have a fitted effect of over 55% in size
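A cellular qHTS used chicken DT40 cells lacking endogenous Tdp1 but carrying stably transfected human TDP1. Compounds were applied without camptothecin, and cell growth kinetics were judged by ATP-dependent luminescence after ≥48 hr.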
Starred values were filed as active, the others as inactive; ? = inconclusive; . = not tested or not shown. Only some compounds are listed: those with a hit (about 21% of all), similar ones and a draw of the others. Unless noted, calls come from the whole dose curve; as a rule, active = well fitted curve in the direction sought with a large enough effect; inconclusive = small, poorly fitted or top-dose-only effect, or another doubt; inactive = no such curve, though single readings can be large; an effect the other way counts as inactive or inconclusive. % is set by controls: 0 for no effect and ±100 for the full control effect.

SMILES | DT40 TDP1 CPT | RORgamma inh | Gal4-VP16 FLuc | ELG1 DNA repair | IL-1B inflam inh | TDP1 cell noCPT
Cc1ccc(C(=O)NCC(=O)OCC(=O)c2ccc3c(c2)NC(=O)CO3)cc1 | 11.5% | 2.5% | 1.7% | 7.9% | 34.1 | -2.6%
COc1ccc(CNC(=O)Cn2ccc3cc(S(=O)(=O)N4CCCC4)ccc32)cc1OC | -0.3% | -25.1% | -6.0% | 6.1% | 13.6 | -18.2%
Cn1c(C(=O)O)c(C=O)c2ccccc21 | -7.6% | 0.5% | -9.3% | -8.2% | -70.4* | 15.7%
Cc1ccccc1-c1ccc(C(=O)Nc2cccc(F)c2)o1 | ? | 28.0% | 1.2% | ? | ? | 20.6µM*
S=C(NCCCNC(=S)Nc1ccccc1)Nc1ccccc1 | 1.1% | ? | 5.1% | -0.5% | -21.3 | -24.7%
CC1(c2ccc(Cl)c(Cl)c2)NC(=S)N2C1NC(=S)N2c1ccccc1 (stereo not drawn) | -22.1% | ? | 0.9% | 15.8% | -72.8* | ?
COc1ccc(C2/C=C\CC(NS(=O)(=O)c3ccc(C)cc3)CC(=O)N2Cc2ccccc2F)cc1 (stereo not drawn) | 23.1µM* | . | . | -14.0% | -22.4 | ?
Nc1ccccc1[N+](=O)[O-] | . | -11.4% | -1.1% | . | . | .
O=C1CN(C(=O)COC(=O)c2cc(Cl)ccc2[N+](=O)[O-])c2ccccc2N1 | -6.8% | . | . | . | 14.3 | ?
Cc1nc2ccc(C(=O)N3CCN(C(=O)c4ccco4)CC3)cn2c1N(C)C(=O)CCc1ccccc1 | -1.3% | . | . | . | 0.9 | -4.2%
O=C(NC1CCCC1)C1CCCN(S(=O)(=O)c2cccc3cccnc23)C1 (stereo not drawn) | ? | -5.3% | -8.6% | -14.7% | 7.7 | -22.7%
O=C(Nc1ccc(SC(F)F)cc1)c1ccc2nccnc2c1 | ? | ? | -18.7% | ? | -97.3* | ?
COc1ccc(CCn2c(N)c(C#N)c3nc4ccccc4nc32)cc1OC | 20.6µM* | 40.8% | 12.2% | 23.1µM* | -8.9 | 13µM*
CCC(C)NC(=O)Cn1c(=O)n(-c2cc(OC)cc(OC)c2)c(=O)c2ccccc21 (stereo not drawn) | -0.2% | . | . | . | . | -10.9%
Cc1ccc(NC(=O)c2ccccc2NS(=O)(=O)c2ccc(F)cc2)cc1S(=O)(=O)N1CCCCC1 | 16.4µM* | ? | 10µM* | ? | -22.9 | 11.6µM*
O=C(Nc1ccc2c(c1)OCCO2)C(c1cc2ccccc2o1)N1CCC(Cc2ccccc2)CC1 (stereo not drawn) | ? | . | . | . | 44.4 | ?
COc1ccccc1-c1cc(C(=O)N/N=C\c2cn(C)nc2C)c2ccccc2n1 | ? | ? | -8.2% | ? | 0.6 | 13µM*
COc1ccccc1-c1csc(NC(=O)c2cc(-c3cccs3)nc3ccccc23)n1 | -21.1% | ? | 1.8% | -17.8% | -13.6 | -27.0%
COc1cc(C=C2CCC/C(=C\c3ccc(O)c(OC)c3)C2=O)ccc1O | 3.35µM* | . | . | . | . | 7.5µM*
Nc1nc2ccccc2n1C(=O)c1cccs1 | ? | 0.891µM* | 2.82µM* | ? | -8.1 | ?
Cc1ccc(CNC(=O)C(=O)NCCC2CCCCN2S(=O)(=O)c2cccs2)cc1 (stereo not drawn) | ? | . | . | ? | -4.2 | ?
C/C(=N\NC(=S)NC(C)C)c1ccco1 | ? | ? | 4.47µM* | 11.3% | -14.1 | ?
CCN(N=O)c1ccc(C=C2C=Cc3ccccc32)cc1 | -5.1% | . | . | . | -65.7* | -26.2%

Screens as filed in PubChem.
